About 2,400 (0.65%) of roughly 370,000 compounds were called active.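 How the source made its calls: active means inhibition above the screen-wide mean plus 3 SD (cut at about 13% in these data); inactive means the rest.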 Only a selection was taken, and actives are over-represented in it overall.
Test system: HIV-1 integrase (with human LEDGF/p75)
Assay: blockers of LEDGF/p75-dependent integrase strand transfer – biochemical, TR-FRET, high throughput, primary screen (AID 743269);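 further: signal is the Cy5 over europium emission ratio at 671 and 618 nm; 0% = plate median of compound wells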
Details: TR-FRET IN-LEDGF/p75 DNA integration, Eu/Cy5; at 3.7 µM; active compounds read high

SMILES	inhibition
CN(C)c1ccc(NC(=O)NC2CCCCN(Cc3ccc(Cl)cc3)C2=O)cc1 (stereo not drawn)	6.63% (inactive)
COc1cc(CCC(=O)OCC(=O)Nc2cccc(S(N)(=O)=O)c2)cc(OC)c1OC	-0.51% (inactive)
O=C(c1cccc(N2CCCC2=O)c1)N1CCOCC1	-4.51% (inactive)
OCCN1CCOCCOCCN(CCO)CCN(CCO)CC1	-1.91% (inactive)
O=C(CCl)NC1CCCCN(Cc2cccc(C(F)(F)F)c2)C1=O (stereo not drawn)	0.3% (inactive)
OC(c1ccccc1)C(CN1CCOCC1)c1ccccc1 (stereo not drawn)	2.05% (inactive)
Cc1ccc(C2=CCN(C)C(=O)N2c2ccc(Cl)cc2)cc1	0.69% (inactive)
COc1cc(-c2nnc(NC(=O)C3=COCCO3)o2)cc(OC)c1OC	5.65% (inactive)
CC(O)c1nc2ccccc2n1Cc1ccc([N+](=O)[O-])cc1 (stereo not drawn)	0.5% (inactive)
COC(=O)[C@]12C[C@H](CC(=O)NCC34CC5CC(CC(C5)C3)C4)C(=O)N(Cc3ccc(Cl)cc3Cl)C1=C[C@H](COCc1ccccc1)O[C@@H]2C	-4.42% (inactive)
O=C(NC1CCCCN(Cc2ccc(Cl)cc2)C1=O)c1ccc(Br)cc1 (stereo not drawn)	2.38% (inactive)
O=C(NNC(=S)NC1CCCCC1)c1ccccc1Cl	0.05% (inactive)
COCc1cc(C)nc2sc3c(=O)n(-c4cccc5ccccc45)nnc3c12	18.6% (active)
Cc1ccc(S(=O)(=O)/N=C2\C=C(NS(=O)(=O)c3ccc(C)cc3)C(=O)c3ccccc32)cc1	14.9% (active)
COC(=O)C1CN(CC(C)C)CCS(=O)(=O)N1Cc1ccc(F)cc1 (stereo not drawn)	-4.4% (inactive)
COc1ccc2c(C)cc(SCC(=O)NCC3CCCO3)nc2c1 (stereo not drawn)	5.4% (inactive)
C[C@H](C(=O)N(C)c1ccccc1)[C@@H](O)c1ccc2ccccc2c1	-3.07% (inactive)
COC(=O)C12C=C3CC(c4ccccc4)=C3C(=O)N1Cc1[nH]c3ccccc3c1C2 (stereo not drawn)	-0.02% (inactive)
COc1ccc(C#CCNCc2ccc(OC)cc2OC)cc1	-3.69% (inactive)
CN(C)/C=C/C(=O)c1cnc2sccn2c1=O	16.3% (active)
COC(=O)[C@]12C[C@H](CC(=O)NCc3ccccc3)C(=O)N(Cc3ccccc3)C1=C[C@H](COCc1ccccc1)O[C@@H]2C	-1.62% (inactive)

SMILES	inhibition
Nn1c(SCC(=O)N2c3ccccc3Sc3ccccc32)nnc1-c1n[nH]c2c1CCC2	-0.96% (inactive)
C=CCN1C(=O)[C@@H](CC(=O)N2CCN(C(=O)c3ccco3)CC2)[C@]2(C(=O)OC)CCCCC=C12	-3.78% (inactive)
COC(=O)[C@H](C(C)C)N1CCc2nnn(Cc3ccc(C)cc3)c2-c2ccccc2S1(=O)=O	0.15% (inactive)
COc1ccc(C2CC=C(C(=O)O)C(c3ccccc3F)N2S(=O)(=O)c2ccc(C)cc2)cc1OC (stereo not drawn)	-2.7% (inactive)
Cc1cc(=O)oc2c3c(cc(OCC(=O)NCC(O)c4ccccc4)c12)OC(C)(C)CC3 (stereo not drawn)	-5.46% (inactive)
C[C@@H]1CN([C@@H](C)CO)C(=O)c2cccc(NC(=O)Nc3cccc4ccccc34)c2O[C@H]1CN(C)S(=O)(=O)c1ccccc1F	3.05% (inactive)
CCOC(=O)c1c(C)oc2cc(Sc3ccccc3)c(O)c(O)c12	23.4% (active)
COC(=O)C1CN(CCc2ccccc2)CCS(=O)(=O)N1Cc1ccc(F)cc1 (stereo not drawn)	-0.36% (inactive)
CCn1nc(C)c(CN2CCN(Cc3ccc(OC)c(C)c3C)C(CCO)C2)c1C (stereo not drawn)	13.4% (active)
CCOC(=O)/C(C#N)=C\c1c(C)cc(C)c(COC(C)=O)c1C	15.8% (active)
CC(=O)Nc1nc2ncccn2c1-c1ccc(C(F)(F)F)cc1	4.33% (inactive)
NC1=NN(c2cccc(C(=O)O)c2)C(=O)C1	13.8% (active)
O=S1(=O)c2ccc(Br)cc2OC[C@H](Cc2ccccc2)N1Cc1cn(Cc2ccccc2)nn1	-5.3% (inactive)
CC(C(=O)Nc1ccc(S(=O)(=O)N2CCCC2)cc1)N(C)Cc1ccc(F)cc1 (stereo not drawn)	-5.41% (inactive)
CN(Cc1ccc(F)cc1)C(=O)CN1C(=O)c2ccccc2S1(=O)=O	18% (active)
COc1ccc(NC(=O)N2CCCC2C(=O)NCc2ccccc2Cl)cc1 (stereo not drawn)	-4.21% (inactive)
CCN(CC)C(=O)CC[C@@H]1CC[C@]2(CCCN(S(=O)(=O)C3CCCCC3)C2)O1	-3.12% (inactive)
COc1cccc(CNC(=O)CNS(=O)(=O)c2ccc3nc(C)sc3c2)c1OC	2.85% (inactive)
Cc1c(C)c2c(OCC(=O)N[C@@H](C(=O)O)c3ccccc3)cc3c(c2oc1=O)CCC(C)(C)O3	-4.85% (inactive)
c1coc(CCNc2ncnc3ccc(-c4ccc5c(c4)OCO5)cc23)c1	2.41% (inactive)
CCOC(=O)c1c(C)oc2cc(Br)c(OCC(N)=O)cc12	-0.08% (inactive)

SMILES	inhibition
O=C(CSc1nnc2c(n1)[nH]c1ccccc12)NC1CCCCC1	4.55% (inactive)
CCOc1ccc(-n2c(SCC(=O)Nc3cc(C)c(NC(=O)c4ccccc4)cc3OC)nnc2-c2cccs2)cc1	1.97% (inactive)
COc1ccccc1/C=C/C1=NC(=C\N(C)C)/C(=O)O1	-2.48% (inactive)
Cc1cc(C)cc(NC(=O)N2CCC(N(C)CCC(C)C)CC2)c1	3.5% (inactive)
C=CCN1C(=O)[C@@H](CC(=O)NCC2CCCCC2)[C@]2(C(=O)OC)CCCCC=C12	0.59% (inactive)
CC(=O)OCCN1CCCC12CCC(c1ccccc1)CC2 (stereo not drawn)	-3.46% (inactive)
CC1(C(=O)NS(=O)(=O)c2cccs2)CCN1C(=O)Cc1ccc(-c2ccccc2)cc1 (stereo not drawn)	-0.36% (inactive)
COc1cc(NC(=O)COC(=O)c2ccc([N+](=O)[O-])s2)cc(OC)c1OC	32.2% (active)
CCOC(=O)[C@]12CCCC=C1N(Cc1ccc(OC)cc1)C(=O)[C@@H]2CC(=O)N1CCOCC1	4.73% (inactive)
CCOc1ccc(CN2CCN(Cc3ccc(C)o3)CC2CCO)cc1 (stereo not drawn)	-3.16% (inactive)
COc1ccc(-n2nc(C(=O)NCC(=O)N3CCCCCC3)c3ccccc3c2=O)cc1Cl	-4.29% (inactive)
Oc1c(CN2CCOCC2)ccc(CN2CCOCC2)c1O	58% (active)
CC(C)CNC(=O)COC(=O)/C=C/c1ccco1	0.15% (inactive)
C=CCN1C(=O)C(O)(CC(=O)c2ccccn2)c2ccccc21 (stereo not drawn)	15.4% (active)
O=C(NCc1ccccn1)c1cnc2sccn2c1=O	3.23% (inactive)
Cc1oc2c(c1C(=O)N1CCOCC1)C(=O)c1ccccc1C2=O	18.3% (active)
C=CCn1c(=S)[nH]c2scc(-c3ccco3)c2c1=O	42.3% (active)
Nc1ccc2nc3c(=O)[nH]c(=S)[nH]c3nc2c1	39.9% (active)
O=S(=O)(c1ccccc1)N1CCC(c2nc3ccccc3o2)CC1	-3.8% (inactive)
O=C(COC(=O)CCC(=O)c1cccs1)NCc1ccco1	38.8% (active)
C=CCN1[C@H](CC(C)C)COc2cccc(N3CCCC3)c2S1(=O)=O	-3.3% (inactive)

SMILES	inhibition
COc1ccc(C(=O)OCCN(C)C2CN(Cc3cn(Cc4cccc(C)c4)nn3)S(=O)(=O)C2)cc1OC (stereo not drawn)	4.74% (inactive)
CCCC(C(=O)OCCN(CC)CC)(c1ccccc1)c1ccccc1	-3.9% (inactive)
O=[N+]([O-])c1ccc(C=Nc2ccc(Cl)cc2Cl)s1	-0.56% (inactive)
CN(CC(=O)Nc1ccc(S(=O)(=O)N2CCCC2)cc1)Cc1ccc(Cl)c(Cl)c1	30.4% (active)
Cc1cc(=O)[nH]c(SCC(=O)Nc2ccc(Cl)cc2C)n1	0.96% (inactive)
CCOC(=O)c1ccc(NC(=O)Cn2cnc3cc(C)c(C)cc32)cc1	-0.18% (inactive)
O=C1OC(NC(=O)c2ccccc2)C(N2CCOCC2)=C1Cl (stereo not drawn)	1.92% (inactive)
COC(CNC(=O)[C@H](Cc1ccccc1)NC1(C(=O)NC2CCCCC2)CCCCC1)OC	2.51% (inactive)
COc1ccc(CCNC(=O)CSc2nc3c([nH]2)c(=O)n(C)c(=O)n3C)cc1	0.75% (inactive)
CC(C(=O)Nc1ccccc1-c1ccccc1)N1CCOCC1 (stereo not drawn)	-2.51% (inactive)
C=CCn1c2ccccc2c2nnc(SCc3[nH]c(=O)[nH]c3C(=O)CCCCC(=O)OCC)nc21	43.2% (active)
CCc1ccc(CN(C)C(C)C(=O)Nc2ccc(S(=O)(=O)N3CCCC3)cc2)cc1 (stereo not drawn)	-3.86% (inactive)
O=C(OCCOc1ccccc1Cl)c1cc(S(=O)(=O)N2CCCCC2)ccc1N1CCOCC1	4.88% (inactive)
O=C(NCc1ccco1)C1CCCN(S(=O)(=O)c2ccc(Cl)s2)C1 (stereo not drawn)	-0.9% (inactive)
Cc1c[nH]c2cccc(-c3ccc(Cl)cc3)c12	4.29% (inactive)
Cc1ccc(-n2c(SCC(=O)Nc3ccc(S(=O)(=O)Nc4nccs4)cc3)nnc2-c2ccncc2)cc1	-1.61% (inactive)
COC(=O)C1=C(C)N(C)C(=O)NC1c1ccc([N+](=O)[O-])o1 (stereo not drawn)	46.5% (active)
Cc1ccc(CSc2nnc(SCC(=O)NN=Cc3cc(Br)ccc3F)s2)cc1	3.4% (inactive)
CC(C)(C)c1ccc(CSc2nnc(-c3cccs3)o2)cc1	-0.85% (inactive)
CCC(=O)Nc1ccc2c(c1)C(=O)N(C)[C@@H]1CC[C@@H](CC(=O)NCCc3ccccc3)O[C@H]1CO2	-2.65% (inactive)
